This is a sample that favours compounds with a hit; in the whole collection about 21% have one here.
VP16 counter: VP16 counterscreen qHTS for inhibitors of ROR gamma transcriptional activity. Drosophila S2 Gal4-VP16 UAS-luciferase, luminescence, 20 h. 3.5% of 310,000 active. Potency, µM (titrated, usually from 53.6 µM), for the others: at the top dose activity, negative = inhibition, most hits filed as inhibitors. AID 2546, 2010;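 note: Gal4-VP16 expression switched on by copper sulfate through the metallothionein promoter; potency is the fitted concentration of half-maximal effect; nearly all actives have a fitted effect of over 50% in size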
IL-1B inflam inh: qHTS for Inhibitors of Inflammasome Signaling: IL-1-beta AlphaLISA Primary Screen | THP-1 LPS/ATP IL-1B secretion, AlphaLISA, 16 h; active compounds read low | activity change, % at 57.5 µM | 4.7% of 360,000 active | AID 743279, 2014; in the data active = activity change below about -50%; inconclusive = mostly about -30% to -49%
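THP-1 cells pretreated 1 hr with compounds (up to 57.5 uM final), then stimulated with LPS (250 ng/mL final) plus ATP (1.25 mM final); secreted IL-1B measured by AlphaLISA after 16 hr, decreased signal indicating inhibition.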
ELG1 repair inh: qHTS screen for small molecules that inhibit ELG1-dependent DNA repair in human embryonic kidney (HEK293T) cells expressing luciferase-tagged ELG1. HEK293T ELG1-luciferase reporter, luminescence, 16 h; DNA damage induced by 5-fluorouridine. Potency, µM (highest dose often 46.1 µM), without a hit: at the top dose activity change, negative = inhibition, usual class: inhibitors. 2.3% of 330,000 active. AID 504467, 2011; note: potency is the fitted concentration of half-maximal effect; nearly all actives have a fitted effect of over 55% in size
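In this reporter screen, reduction of luminescence relative to DMSO vehicle indicated activity. Compounds and 5-fluorouridine were added together to 2,000 cells per well, incubated for 16 hr at 37 °C, then developed with ONE-Glo.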
RORgamma inh: qHTS for inhibitors of ROR gamma transcriptional activity; Drosophila S2 Gal4-RORgamma UAS-luciferase reporter, 20 h; Potency, µM (series often up to 53.6 µM), inactives show top-dose activity change, negative = inhibition, most hits filed as inhibitors; 5.4% of 310,000 active; AID 2551, 2010; note: potency is the fitted concentration of half-maximal effect; nearly all actives have a fitted effect of over 60% in size
Target sequence (P51450 whole entry, looked up, the tested form may be a part): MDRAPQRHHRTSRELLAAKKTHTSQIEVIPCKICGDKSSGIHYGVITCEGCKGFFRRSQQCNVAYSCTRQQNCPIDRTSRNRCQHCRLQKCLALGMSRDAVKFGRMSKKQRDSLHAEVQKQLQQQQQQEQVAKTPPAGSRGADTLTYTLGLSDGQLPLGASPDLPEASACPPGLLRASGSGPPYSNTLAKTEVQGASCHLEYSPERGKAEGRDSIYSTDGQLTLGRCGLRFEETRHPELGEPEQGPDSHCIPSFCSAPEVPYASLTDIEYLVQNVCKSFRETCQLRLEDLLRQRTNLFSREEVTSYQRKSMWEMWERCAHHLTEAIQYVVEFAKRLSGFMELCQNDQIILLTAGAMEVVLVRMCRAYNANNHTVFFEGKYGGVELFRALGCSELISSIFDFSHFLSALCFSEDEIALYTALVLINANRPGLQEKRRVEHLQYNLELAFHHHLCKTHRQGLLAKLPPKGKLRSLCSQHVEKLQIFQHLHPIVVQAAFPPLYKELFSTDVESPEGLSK
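Read-out: Photinus luciferase luminescence; inhibitors lower reporter signal. Insect Schneider cells with Gal4-ROR gamma fusion under metallothionein promoter, UAS reporter; 700 uM final copper sulfate induction, 20 hr, ambient temperature.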
DT40 TDP1 CPT: qHTS for Inhibitors of human tyrosyl-DNA phosphodiesterase 1 (TDP1): qHTS in cells in presence of CPT; chicken DT40 Tdp1-/-;hTDP1 cells + 20 nM CPT, ATP luminescence, 48 h; Potency, µM (series often up to 46.2 µM), for the others: at the highest dose activity change, negative = growth inhibition, most hits filed as inhibitors; 12% of 420,000 active; AID 686979, 2013; note: potency is the fitted concentration of half-maximal effect; nearly all actives have a fitted effect of over 55% in size
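Cell growth measured by CellTiter-Glo luminescence after a minimum 48 h, 37 C compound exposure with 20 nM CPT in Tdp1-knockout DT40 cells stably expressing hTDP1, seeded 400/well; qHTS titration format.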
TDP1 cell noCPT: qHTS for Inhibitors of human tyrosyl-DNA phosphodiesterase 1 (TDP1): qHTS in cells in absence of CPT | DT40 Tdp1-/- hTDP1 cells, no CPT, ATP luminescence, 48 h | Potency, µM (series often up to 46.2 µM), without a hit: at the top dose activity change, negative = growth inhibition, usual class: inhibitors | 15% of 420,000 active; note: potency is the fitted concentration of half-maximal effect; nearly all actives have a fitted effect of over 55% in size
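Chicken DT40 Tdp1-/- cells complemented with human TDP1, screened without camptothecin (DMSO vehicle only), 400 cells/well. Compounds pin-transferred, cells incubated at 37 °C for at least 48 hr. Growth read as ATP-dependent luminescence (CellTiter-Glo, 30 min at RT).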
Starred values were filed as active, the others as inactive; u = inconclusive; x = no result shown. Unless noted, calls come from the whole dose curve; as a rule, active = well fitted curve in the direction sought with a large enough effect; inconclusive = small, poorly fitted or top-dose-only effect, or another doubt; inactive = no such curve, though single readings can be large; an effect the other way counts as inactive or inconclusive. % is set by controls: 0 for no effect and ±100 for the full control effect.

SMILES | VP16 counter | IL-1B inflam inh | ELG1 repair inh | RORgamma inh | DT40 TDP1 CPT | TDP1 cell noCPT
CCOC(=O)C1(C)CCCN1C(=O)c1ccc(OC)c(OC)c1 (stereo not given) | x | 25.9 | x | x | -14.6% | 8.1%
C/C(=N\NC(=O)c1ccc2c(c1)OCO2)c1ccc(NC(=O)CCCC(=O)O)cc1 | -0.2% | 0.2 | 23.2% | -27.8% | -0.9% | 5.0%
O=C(N[C@H]1C/C=C\C[C@@H](CC(=O)N(CCO)Cc2ccccc2)C(=O)N2CCC[C@@H]2COC1=O)OCC1c2ccccc2-c2ccccc21 | x | 48.1 | u | x | 8.2µM* | 6.51µM*
C=C(C)Cn1c2ccc(NC(=S)NCc3ccccc3F)cc2c(=O)n1C | x | -6.3 | x | x | u | -18.3%
COc1ccc(C2c3cc(OC)c(OC)cc3CC(=O)N2c2ccc(C)c(F)c2)cc1 (stereo not given) | x | x | x | x | 3.26µM* | 3.66µM*
COc1ccc(OCCOC(=O)C(C)NS(=O)(=O)c2ccc(NC(C)=O)cc2)cc1 (stereo not given) | x | -77.1* | u | x | -14.9% | u
COCCCNC(=S)NC(=O)c1ccc(C)cc1 | u | 0.0 | u | 12.6µM* | 0.2% | 18.4µM*
CCN(C#N)c1nc(NC(C)C)nc(NC(C)(C)C)n1 | 27.0% | 42.8 | -0.7% | -9.4% | 7.6% | -2.2%
CC1CC=CC2C1C(=O)N(Cc1ccccc1)C2c1ccc2ccccc2c1-c1ccc(N(C)C)cc1 (stereo not given) | -2.6% | x | x | -1.7% | x | x
CCOC(=O)c1c(C)cc(=O)oc1C | -3.8% | 4.4 | 13.4% | -21.3% | 0.7% | -6.7%
COc1ccc(C(=O)c2sc(Nc3ccccc3)c(C(=O)Nc3ccc(OC)c(OC)c3)c2N)cc1 | -89.5% | -5.0 | u | u | 25.9µM* | 16.4µM*
COCCNC(=S)Nc1cc2oc3ccccc3c2cc1OC | 7.08µM* | 9.2 | u | 5.62µM* | 10.1% | 6.6%
CCOc1cc(-c2nc(-c3ccc(OC)cc3)no2)cc(OCC)c1OCC | 0.0% | -17.4 | 2.5% | -3.9% | -15.7% | -18.2%
O=[N+]([O-])c1ccc(CNc2ccc(F)cc2)s1 | -4.2% | -85.0* | u | -11.4% | -14.0% | u
CCOc1ccc(-c2cc(-c3nc(-c4ccc(OC)c(OC)c4)no3)[nH]n2)cc1 | x | x | x | x | 16.4µM* | 6.51µM*
Cc1cc2c(c(C)c1Cl)C(c1ccc3c(c1)OCO3)CC(c1ccccc1)O2 (stereo not given) | 4.7% | x | x | 1.6% | x | x
COc1ccc(NC(=O)C(CC(C)C)NC(=O)C2CCC(C)CC2)c(OC)c1 (stereo not given) | 5.9% | u | -14.7% | 6.5% | 14.6µM* | u
Cc1ccc(C2(COC(=O)C(C)C)CO2)c(OC(=O)C(C)C)c1 (stereo not given) | 8.91µM* | 28.3 | 11.4% | -7.3% | -18.1% | -19.6%
CCCN(CC(=O)Nc1ccccc1C)C(=O)CCCOc1ccc(Br)cc1 | x | 4.4 | -15.0% | x | u | 18.4µM*
COc1cc(OC)nc(-n2ncc(Br)c(Br)c2=O)n1 | 4.47µM* | -95.8* | 4.61µM* | 2.24µM* | 0.651µM* | 0.82µM*
CCc1ccc(NC(=O)CC2C(=O)N(c3ccc(Cl)cc3)C(=O)N2Cc2cccs2)cc1 (stereo not given) | x | x | x | x | 4.61µM* | 4.11µM*
CC1=C(C(=O)N(C(C)C)C(C)C)CC(CC(=O)NCC2CCCCC2)C(=O)N1Cc1ccc(C(C)(C)C)cc1 (stereo not given) | x | x | x | x | 18.7µM* | 18.7µM*
COc1cccc(CNC(=O)C2=C(C)C(=O)OC23CCCCCC3)c1 | x | x | x | x | -18.6% | -26.8%
Cc1ccccc1NC(=S)NCc1ccc(Cl)cc1 | 3.98µM* | -8.8 | -2.0% | 2.82µM* | u | 14.6µM*
COc1ccc(C2C(C#N)=C(N)Oc3c2oc(CO)cc3=O)cc1 (stereo not given) | -19.4% | -5.5 | 2.7% | 20.1% | -13.1% | 31.2%
SMILES | VP16 counter | IL-1B inflam inh | ELG1 repair inh | RORgamma inh | DT40 TDP1 CPT | TDP1 cell noCPT
CCCC(=O)NC(=S)Nc1ccc(NC(=O)c2cccs2)cc1 | u | -9.9 | u | -4.0% | -6.6% | -17.6%
O=C1NC(=S)S/C1=C\c1cc2ccccc2nc1N1CCCCC1 | 0.9% | 63.2 | 16.4µM* | 3.7% | 20.6µM* | 20.6µM*
Cc1cccc(N2CCN(C(=O)c3cc4ccccc4oc3=O)CC2)c1C | u | -18.2 | u | u | -5.3% | -15.8%
CCCCNC(=O)C(NC(=O)Cc1cc(C(F)(F)F)cc(C(F)(F)F)c1)C(=O)c1ccccc1 (stereo not given) | x | -7.7 | x | x | 29.1µM* | u
Cc1ccc(NC(=O)C2CCN(c3nnc(C)c4c(C)n(-c5ccccc5)nc34)CC2)cc1Cl | x | x | x | x | -1.6% | u
COc1ccc(Br)cc1C(=O)NC(=S)Nc1ccc(Cl)c(C(=O)O)c1 | -3.9% | 24.3 | 4.9% | u | -17.7% | -23.7%
Cc1ccc(S(=O)(=O)N(CCC(=O)NCC(c2ccccc2)N(C)C)c2ccccc2)cc1 (stereo not given) | x | -13.0 | x | x | u | -22.1%
CCCN1CCN(C(=O)Cn2c(-c3cccs3)cc3cc(F)ccc32)CC1 | x | x | x | x | 11.6µM* | -69.6%
Cn1nc(-c2ccccc2F)c2cc(C(=O)NCc3ccc(Cl)cc3)sc21 | x | x | x | x | u | 16.4µM*
CCCCC#Cc1nc(NC)c2ncn([C@@H]3O[C@@H](CO)[C@H](O)[C@H]3O)c2n1 | -22.6% | x | x | 10.4% | -10.3% | 1.2%
O=C(NCc1ccco1)C1CC(O)CN1C(=O)Nc1ccccc1 (stereo not given) | 0.9% | -20.4 | -0.2% | -0.2% | -0.4% | -0.1%
CCCCCCCCCc1conc1C(=O)/C=C/c1oc2c(c1C)CCC(C)C2 (stereo not given) | x | -12.9 | x | x | 20.6µM* | 14.6µM*
CCN(CC(=O)N(CC(C)C)c1c(N)n(CC(C)C)c(=O)[nH]c1=O)Cc1nc2ccccc2c(=O)[nH]1 | u | 3.4 | -5.8% | 3.98µM* | -16.9% | -26.7%
CCn1c(O)c(/C=C2\C=NN=C2c2ccccc2)sc1=S | 1.4% | u | -5.3% | -9.7% | -4.9% | u
CS(=O)(=O)Cc1ccc(C(=O)NCC2(N3CCCCC3)CCCCC2)cc1 | 1.7% | -5.1 | 7.9% | 0.8% | -0.2% | -16.2%
O=c1[nH]cnc2c1sc1nc3c(c(-c4ccc(Cl)cc4)c12)CCC3 | -10.9% | 56.1 | u | -28.1% | -4.6% | -28.5%
O=C(NC1CC1)c1cccc(-c2cncc3nccn23)c1 | x | -18.9 | x | x | -46.5% | -13.0%
O=C(Cc1cccc2ccccc12)Nc1ccccc1Br | 22.1% | 18.8 | 14.2% | u | 1.7% | -26.2%
CCC(C)=O | -2.5% | x | x | 0.5% | x | x

Screens from PubChem BioAssay.
